# Results reported in PubChem BioAssay (Tox21).
# Results filed as inconclusive are left out. Entries that show only a call come without a potency. Values without a mark were called inactive. Active and inactive are the calls of the source. Calls follow the shape of the dose curve; as a rule, active = well fitted cell-killing curve with a large enough effect in the repeat runs; inconclusive = weak or mixed curves; inactive = flat fitted curve, though single readings scatter.
# Assay: qHTS assay to identify small molecule antagonists of the estrogen receptor beta (ER-beta) signaling pathway - cell viability counter screen (AID 1259382); also: nearly all actives have a fitted effect of over 55% in size
# Details: ER-beta-UAS-bla HEK293T viability, CellTiter-Glo luminescence, 16 h; series mostly up to 92.4 µM
# Excerpt: U.S. Tox21 Program National Center for Advancing Translational Sciences [NCATS] NIH Chemical Genomics Center [NCGC] U.S. Environmental Protection Agency [EPA] National Institutes of Environmental Health Sciences [NIEHS] National Toxicology Program [NTP] U.S. Food and Drug Administration [FDA] Tox21 Assay Overview: Estrogen receptor (ER), a nuclear hormone receptor, plays an important role in development, metabolic homeostasis and reproduction. Two subtypes of ER, ER-alpha and ER-beta, have similar expression patterns with some uniqueness in both types. Endocrine disrupting chemicals (EDCs) and their interactions with steroid hormone receptors like ER causes disruption of normal endocrine function. To identify the compounds that inhibit ER signaling, an ER-beta-UAS-bla GripTite cell line (Life Technologies, Madison, WI, USA) containing a beta-lactamase reporter gene under the control of an UAS response element was used to screen Tox21 10K compound library. The cytotoxicity of the Tox21 compound library against the ER-beta-bla cell line was tested in parallel by measuring the cell viability using CellTiter-Glo assay in the same wells.
# Tox21 Assay Protocol Summary: ER-beta-UAS-bla HEK293T cells were dispensed at 2,000 cells/4 uL of assay medium containing 2% charcoal stripped FBS per well into black wall/clear-bottom 1536-well plates using a Multidrop Combi (ThermoFisher Scientific, Waltham, MA) dispenser. After the assay plates were incubated at a 37C and 5% CO2 for 6 hr, 23 nL of compounds dissolved in DMSO, positive controls or DMSO only was transferred to the assay plate by a Pintool station (Kalypsys, San Diego, CA), followed by addition of 1 uL (1nM as final concentration) of 17-beta-estradiol (E2) in assay medium using a Flying Reagent Dispenser (FRD, Aurora Discovery, San Diego, CA). The plates were incubated at 37C and 5% CO2 for 16 hr. Then 1 uL of LiveBLAzer B/G FRET substrate was added using a Flying Reagent Dispenser, the plates were incubated at room temperature for 2 hours, and fluorescence intensity was measured by an Envision plate reader (PerkinElmer, Shelton, CT). For cell viability readout that measures cytotoxicity, 4 uL/well of CellTiter-Glo reagent was added into the assay plates using a FRD. After 30 min incubation at room temperature, the luminescence intensity in the plates was measured using a ViewLux (PerkinElmer) plate reader.
# Potency is read from the fitted curve at half-maximal effect.
Structure (SMILES),Potency,"activity change, negative = cytotoxicity"
NC(=O)C1CO1 (stereo not given),inactive,
CO[Si](OC)(c1ccccc1)c1ccccc1,inactive,
Cc1ccc2n[nH]nc2c1,inactive,
C1=CCCC1,inactive,
ClC(c1ccccc1)(c1ccccc1)c1ccccc1,inactive,
CC(C)(C)c1cc(CCC(=O)OCCSCCOC(=O)CCc2cc(C(C)(C)C)c(O)c(C(C)(C)C)c2)cc(C(C)(C)C)c1O,inactive,
N#CCCOCCC#N,inactive,
C1CCSC1,inactive,
CC(C=O)c1ccccc1 (stereo not given),inactive,
CCOC(=O)[C@H](C)O,inactive,
CN(C)CCOc1ccc(/C(=C(/CCCl)c2ccccc2)c2ccccc2)cc1,45.5 µM (active),
CC(c1cc(C(C)(C)C)cc(C(C)(C)C)c1O)c1cc(C(C)(C)C)cc(C(C)(C)C)c1O,inactive,
CCn1c2ccccc2c2ccccc21,inactive,
CC(O)(c1ccc(Cl)cc1)c1ccc(Cl)cc1,inactive,
CC(C)c1ccc2sc3ccccc3c(=O)c2c1,inactive,
CC(C)=CCC[C@H](C)CC=O,inactive,
CC(C)C(=O)C(C)C,inactive,
Cc1ccc(N=Nc2c(O)ccc3ccccc23)c(C)c1,inactive,
O=C1CCCCCCCCCCCCCC1,inactive,
O=c1cc[nH]cc1,inactive,

Structure (SMILES),Potency,"activity change, negative = cytotoxicity"
COc1cc2ncnc(Nc3cccc(Cl)c3)c2cc1OC,,0.759% [at 19 µM]
Oc1ccc2c(c1)CCC2,inactive,
CCOc1nc(F)cc2nc(S(=O)(=O)Nc3c(Cl)cccc3C(=O)OC)nn12,inactive,
CC(=O)Nc1ccc(N=Nc2cc(C)ccc2O)cc1,inactive,
Clc1ccc2c(Cl)ccnc2c1,inactive,
O=C(Nc1ccccc1)c1cc(Cl)ccc1O,inactive,
CCN(CC)c1ccc(C=O)c(O)c1,inactive,
C=Cc1ccncc1,inactive,
CCC(=O)OC/C=C(\C)CCC=C(C)C,inactive,
CC/C=C\C/C=C\C/C=C\CCCCCCCC(=O)OC,inactive,
C=C1CC[C@H]2O[C@]2(C)CC[C@@H]2[C@@H]1CC2(C)C,inactive,
O=[N+]([O-])c1ccc(CO)cc1,inactive,
CCCCNc1ccc(NCCCC)c2c1C(=O)c1ccccc1C2=O,,15.6% [at 19 µM]
N#Cc1nc(Cl)c(Cl)c(Cl)c1Cl,30.6 µM (active),
NCc1ccco1,inactive,
CCN(CCC#N)c1ccc(N=Nc2ccc([N+](=O)[O-])cc2)cc1,inactive,
Cc1ccc(C=O)cc1,inactive,
C=CC(=O)OCCOC1C2CCC1C1CC=CC12 (stereo not given),,2.85% [at 19 µM]
CCCCCN=C(N)N/N=C/c1c[nH]c2ccc(OC)cc12,16.8 µM (active),
CC(CC(C)(C)C)CC(C)(C)CC(C)(C)C (stereo not given),inactive,
